Bioassay records as filed in PubChem.
KB-3-1 tox: kills parental KB-3-1 adenocarcinoma cells. KB-3-1 viability, CellTiter-Glo ATP luminescence, 72 h. Potency, µM (top dose mostly 46.1 µM), usual class: cytotoxic. 1.4% of 400,000 active; also: % is scaled to controls: 0 for no effect and ±100 for the full control effect; nearly all actives have a fitted effect of over 60% in size
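Multi-concentration cytotoxicity screen in KB-3-1 cells grown in DMEM lacking phenol red with 10% FBS. After 72 h at 37 °C with compound, ATP-dependent luminescence was recorded.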
HT1080NT lethal: kills 2HG-producing HT-1080-NT fibrosarcoma cells; HT-1080-NT fibrosarcoma viability, CellTiter-Glo ATP luminescence, 48 h; Potency, µM (highest dose often 46.1 µM), for the others: top-dose activity, negative = less viability, most hits filed as cytotoxic; 1.6% of 360,000 active;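 also: NT is the 2HG producing partner of a matched IDH1 knockdown line; 0% = DMSO-treated cells and -100% = media-only wells without cells; nearly all actives have a fitted effect of over 55% in size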
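Viability by CellTiter-Glo luminescence after 48 h compound exposure at 37C of HT-1080-NT cells (750/well, RPMI, 5% FBS). % activity scaled between DMSO wells and medium-only wells, then curve-fitted and categorized by curve class.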
KB-V1 cytotox: kills drug-selected multidrug resistant KB-V1 cells; KB-V1 MDR cells viability, CellTiter-Glo, 72 h; Potency, µM (series often up to 46.1 µM), most hits filed as cytotoxic; 3.4% of 400,000 active; also: % is scaled to controls: 0 for no effect and ±100 for the full control effect; nearly all actives have a fitted effect of over 60% in size
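KB-V1 MDR subline cells in DMEM (phenol-red free, 10% FBS) exposed to compounds in qHTS concentration series for 72 h at 37 degrees C. Viability read by CellTiter-Glo luminescence; concentration-effect curves fitted after normalization and correction.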
ATXN2 expr inh: ATXN2 expression inhibition; HEK-293 ATXN2-luciferase reporter, luminescence, 24 h; Potency, µM (highest dose often 57 µM), without a hit: at the highest dose activity change, negative = inhibition, hits mostly inhibitors; 0.72% of 360,000 active; also: % is scaled to controls: 0 for no effect and ±100 for the full control effect; nearly all actives have a fitted effect of over 55% in size
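qHTS (up to 57 uM final) was run with 24 h compound exposure of reporter cells at 37 °C. Each well was multiplexed: SteadyGlo luminescence measured ATXN2-luciferase expression after a fluorogenic Gly-Phe-AFC viability readout (25 uM final).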
HT1080 IDH1KD tx: HT-1080 IDH1 knockdown cell toxicity (counter line); HT-1080 IDH1 knockdown viability, ATP luminescence, 48 h; Potency, µM (highest dose often 46.1 µM), for inactives: top-dose activity, negative = toxicity, actives largely listed as cytotoxic; 2% of 360,000 active; AID 686971;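 also: 0% = DMSO wells and -100% = cell-free medium wells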
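IDH1KD HT-1080 cells, 750/well, RPMI + 5% FBS; compound pinned after 2 h settling; 48 h, 37 °C; CellTiter-Glo luminescence; % activity normalised to DMSO and no-cell wells; curves fitted, classed by r2 and efficacy.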
S2 tox: viability counter-screen for ATXN expression inhibitors | S2 cells (HEK-293 line with an ATXN2-luciferase reporter) viability, CellTiter-Fluor protease fluorescence, 24 h | Potency, µM (top dose mostly 56.7 µM), hits mostly cytotoxic | 0.49% of 400,000 active; also: nearly all actives have a fitted effect of over 40% in size
* hit, by the source's call; i = inactive; ? = inconclusive; . = no result shown; [ ] = remark or other dose. A selection: hits, their analogues and other compounds. The true share with any hit is near 6.2%. Calls follow the shape of the dose curve; as a rule, active = well fitted curve in the direction sought with a large enough effect; inconclusive = small, poorly fitted or top-dose-only effect, or another doubt; inactive = no such curve, though single readings can be large; an effect the other way counts as inactive or inconclusive. Potency is read from the fitted curve at half-maximal effect.

SMILES	KB-3-1 tox	HT1080NT lethal	KB-V1 cytotox	ATXN2 expr inh	HT1080 IDH1KD tx	S2 tox
Cc1ccccc1OC(=O)CSc1nnc(-c2ccc3c(c2)OCO3)o1	i	.	i	.	.	.
O=C1Cc2cc(Cl)ccc2N1	.	.	.	0%	.	i
NC(=O)CSc1nc(N)c2c3c(sc2n1)CCCCC3	i	12%	?	35%	8%	i
CCCCn1cnc2c(SCc3ccc(Br)cc3)nc(N)nc21	i	15µM*	i	-18%	16µM*	i
Cc1[nH]c2ccccc2c1C(=O)CN1C(=O)C(=O)N(Cc2ccco2)C1=O	i	0%	i	-7%	12%	i
CCSc1nnc(NC(=O)CSc2nccn2-c2cccc(C)c2C)s1	i	-1%	21µM*	10%	-3%	i
C=CC(=O)Nc1ccc(Nc2nc(NC3CCC(N(C)C)CC3)nc3c2ncn3C(C)C)cc1 (centres undefined)	1µM*	?	i	?	2.3µM*	1.8µM*
O=C(CSc1nc(-c2ccc(Cl)cc2)cs1)Nc1cccc([N+](=O)[O-])c1	?	16µM*	?	.	?	?
COc1cc(/C=C/C(=O)OCC(=O)NCc2ccc(F)cc2)ccc1O	?	?	16µM*	-9%	?	i
CCOC(=O)c1c(-c2ccc(C)cc2)csc1NC(=O)c1cc(=O)c2cc(C)cc(C)c2o1	i	.	i	-6%	.	i
Cc1nn(CC(=O)N2CCN(c3cccc(Cl)c3)CC2)c(=O)c2c1sc1ccccc12	i	.	i	13%	.	i
COCCn1c(=S)[nH]c2cc(C(=O)N3CCN(Cc4ccc5c(c4)OCO5)CC3)ccc2c1=O	4.1µM*	?	2.6µM*	-36%	-10%	i
CCOC(=O)c1c(NC(=O)CSc2nnnn2-c2ccccc2)sc2c1CC(C)(C)NC2(C)C	i	?	i	?	23µM*	?
CCOC(=O)c1c(CN2CCN(C)CC2)oc2ccc(OC)cc12	i	7%	i	-8%	1%	i
CCCCCn1c(CN2CCN(c3cccc(Cl)c3)CC2)nc2c1c(=O)[nH]c(=O)n2C	23µM*	?	?	25µM*	?	?
Cc1ccc(-n2cccc2C(=O)NS(=O)(=O)c2ccc(C)cc2)cc1	i	-1%	i	14%	-2%	i
Cc1nn(C)cc1C(C(=O)NC1CCCCC1)N(C(=O)Cc1cccs1)c1ccc(F)cc1 (centres undefined)	i	3%	i	-4%	21%	i
COc1cccc(CNc2nccn(-c3cc(C)cc(C)c3)c2=O)c1	i	.	?	10%	.	i
CCOC(=O)c1cccc(NC(=O)CN2CCN(c3ccc(OC)cc3)CC2)c1	i	2%	21µM*	1%	9%	i
CCOc1cccc(-c2nnc3sc(COc4ccc(Cl)cc4)nn23)c1	21µM*	8%	?	-14%	-3%	i
CCc1ccc(C(=O)Nc2cc(CN3CCN(C)CC3)cc(C(F)(F)F)c2)cc1C#Cc1cnc2ccnn2c1	.	.	.	24µM*	.	.
CCc1cc(C(=O)NCc2c(C)ncc3c2CCN(C(=O)C2=CCCC2)C3)no1	.	.	.	.	.	i
Cc1c(C(=O)Nc2ccccn2)oc2ccccc12	i	-8%	10µM*	68%	?	i
CCOC(=O)C1=C(C)NC(=S)N(C(C)=O)C1c1ccc(Cl)cc1 (centres undefined)	i	?	i	-31%	13µM*	i
COc1cccc2c1Oc1ncccc1N(C(=O)CCC(=O)NCc1ccc(N(C)C)cc1)C2	i	.	i	5%	.	i
SMILES	KB-3-1 tox	HT1080NT lethal	KB-V1 cytotox	ATXN2 expr inh	HT1080 IDH1KD tx	S2 tox
Cc1cc(C)n2nc(SCc3ncc(-c4ccccc4)o3)nc2n1	i	2%	i	4%	-3%	i
CC1CCN(CCOCCOc2ccc(Br)cc2Cl)CC1	?	-24%	23µM*	-22%	-29%	?
Cc1ccc(C2N3CC4(C)CN2CC(c2ccccc2)(C3)C4=O)cc1 (centres undefined)	i	.	i	4%	.	i
O=C(Nc1ccccc1)C1CCN(c2nccs2)CC1	i	19%	i	-1%	14%	i
CC(C)c1ccc(C2C3=C(CC(C)(C)CC3=O)NC3=C2C(=O)c2ccccc23)cc1 (centres undefined)	?	?	?	?	?	14µM*
CCC(=O)NC(c1cccs1)c1cc(Cl)c2cccnc2c1O (centres undefined)	i	?	i	.	?	i
Cc1ccc(/C=C/C(=O)N2CCC(Cc3ccccc3)CC2)cc1	i	-6%	21µM*	14%	-4%	i
CCOc1ccc2c(c1)C(C)=CC(C)(C)N2S(=O)(=O)c1ccc(C)cc1	2.1µM*	1.3µM*	5.8µM*	0%	1.8µM*	?
CCCC(=O)Nc1ccc(C(=O)NCCc2ccc(F)cc2)cc1	i	17%	15µM*	25%	30%	i
Cc1ccc(C(=O)NCCc2nnc3n2CCN(C(=O)c2ccnc(Cl)c2)CC3)cc1	.	.	.	.	.	i
Cc1cccc(Nc2nc(N3CCN(C)CC3)nc(N)c2[N+](=O)[O-])c1	i	-1%	7.3µM*	-11%	4%	?
CC(=O)Nc1ccc(C(=O)N2CCCC(n3cc(C(=O)NCC(C)C)nn3)C2)cc1 (centres undefined)	.	.	.	.	.	i
Cc1ccnc2c(N)cccc12	?	.	i	.	.	.
CCN(CC(=O)NC(C)C)C(=O)C(CCSC)NC(=O)c1ccccc1OC (centres undefined)	i	-2%	i	-22%	13%	i
CCOc1ccc(Br)cc1S(=O)(=O)Nc1cccc(S(=O)(=O)N(C)c2ccccc2)c1	?	-9%	4.1µM*	-7%	-27%	i
COc1cc(S(=O)(=O)Nc2cc(C)cc(C)c2)ccc1F	i	?	23µM*	-8%	?	i
N#CC1=C(N)NC(SCC(=O)c2ccc(Br)cc2)=C(C#N)C12CCCCC2	?	-6%	16µM*	-16%	-29%	i
CC(/C=N/NC(=O)c1cc(C(C)(C)C)[nH]n1)=C\c1ccccc1	?	?	?	9%	?	i
